An excerpt weighted towards active compounds, which were near 0.82% of everything screened.
Keap1 Nrf2 FP: Keap1-Nrf2 protein-protein interaction inhibitors, primary screen, biochemical, fluorescence polarization, single point; Kelch-like ECH-associated protein 1 (Homo sapiens), Q14145; Keap1 Kelch-Nrf2 peptide fluorescence polarization, 1536-well; inhibition, % at 9.4 µM; 0.15% of 340,000 active; AID 504523, 2011; in the data active means inhibition above about 12%;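 further: human Keap1 Kelch domain with fluorescein labeled Nrf2 9mer peptide probe; 0% = neutral control wells and 100% = peptide positive control; higher means more block of Keap1 binding to Nrf2 peptide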
Target sequence (Q14145 whole entry, looked up, the tested form may be a part): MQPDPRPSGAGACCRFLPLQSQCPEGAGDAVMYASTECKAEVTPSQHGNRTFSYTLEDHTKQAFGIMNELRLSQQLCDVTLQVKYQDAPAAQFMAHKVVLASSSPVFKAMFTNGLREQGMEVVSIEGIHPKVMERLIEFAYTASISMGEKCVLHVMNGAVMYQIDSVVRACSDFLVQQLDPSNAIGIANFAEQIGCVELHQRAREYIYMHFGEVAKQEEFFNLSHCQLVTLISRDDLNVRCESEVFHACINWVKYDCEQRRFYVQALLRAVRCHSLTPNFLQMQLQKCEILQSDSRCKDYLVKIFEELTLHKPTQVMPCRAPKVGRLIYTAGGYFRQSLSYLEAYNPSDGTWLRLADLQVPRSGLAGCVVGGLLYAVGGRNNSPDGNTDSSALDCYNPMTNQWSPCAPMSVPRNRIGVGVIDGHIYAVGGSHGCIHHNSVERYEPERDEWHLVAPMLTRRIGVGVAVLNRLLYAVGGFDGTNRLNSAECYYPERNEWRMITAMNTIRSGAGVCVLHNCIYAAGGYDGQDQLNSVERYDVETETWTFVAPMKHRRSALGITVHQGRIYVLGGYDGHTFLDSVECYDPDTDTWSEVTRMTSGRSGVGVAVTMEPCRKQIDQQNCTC
cardiac RTF act: cardiac RTF calcium sensitivity activators, primary screen, biochemical, IANBD-TnC fluorescence, EC20 calcium; Troponin I, cardiac muscle (Homo sapiens) + Troponin T, cardiac muscle (Homo sapiens) + …; IANBD-labeled TnC RTF fluorescence at EC20 calcium; 0% EC20 calcium, 100% full calcium; activation, % at 7.2 µM; 0.24% of 340,000 active;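 active means activation above the mean over all tested compounds plus 3 SD, cut at about 30% in these data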;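 further: rise in fluorescence read as greater calcium sensitivity of cardiac thin filaments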
E coli Lon inh: inhibitors of E. coli Lon protease, primary screen, biochemical, fluorescence polarization | purified E. coli Lon protease | inhibition, % at 7.94 µM | 0.42% of 360,000 active | AID 602123, 2011; in the data active means inhibition above about 13%, passing the limit was not always enough;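 further: 0% = enzyme with probe and DMSO and 100% = no enzyme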
RTF Ca sens inh: cardiac RTF calcium sensitivity inhibitors, primary screen, biochemical, IANBD-TnC fluorescence, EC70 calcium. Troponin I, cardiac muscle (Homo sapiens) + Troponin T, cardiac muscle (Homo sapiens) + …. IANBD-labeled cardiac RTF, Ca2+ fluorescence. inhibition, % at 7.15 µM. 0.12% of 340,000 active;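 active means inhibition above the mean inhibition of all tested compounds plus 3 SD, cut at about 17% in these data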;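 further: assay run at fixed EC70 calcium of 1.6 mM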
C-LANA FP: inhibitors of KSHV C-LANA binding to DNA, primary screen, biochemical, fluorescence polarization, FAM-LBS DNA, MBP-C-LANA, single point; AID 504423, 2011; 0.078% of 340,000 active; inhibition, % at 9 µM; Kaposi's sarcoma herpesvirus LANA C-terminal domain (residues 932-1162) DNA binding;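 active means highest replicate inhibition at or above 60% at 9 µM, even if other replicates fall short; inactive means all replicates below 60% inhibition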;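 further: 0% = neutral control wells and 100% = 4 µM acridine orange control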
Keap1 Kelch bind: Keap1 Kelch domain binders by thermal stabilisation, dose response, biophysical, thermal shift, RT-PCR instrument, cherry-pick. shares compounds with Keap1 Nrf2 FP. delta Tm; active compounds read high. max delta Tm, degrees C. 8% of 400 active. AID 651823, 2012; in the data active means max delta Tm above about 0.48 degrees C
eLon confirm: E. coli Lon protease inhibitor retest, confirmation, biochemical, fluorescence polarization | shares compounds with E coli Lon inh | purified E. coli Lon | inhibition, % at 7.94 µM | 31% of 1,400 active | AID 602230, 2012; in the data active means inhibition above about 16%;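 further: 0% = enzyme with probe and DMSO and 100% = no enzyme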
* hit, by the source's call; i = inactive; ? = inconclusive; nt = not tested or not shown; + = active, no number.

SMILES	Keap1 Nrf2 FP	cardiac RTF act	E coli Lon inh	RTF Ca sens inh	C-LANA FP	eLon confirm	others
COc1cccc(-c2cccc3c2NC(=O)C3(C)Cc2ccccc2F)c1 (stereo unspecified)	nt	nt	-10	nt	nt	nt
Oc1ccc2nnc3c(Br)cnn3c2c1	37*	84*	134*	-116	67*	144*	Keap1 Kelch bind=-0.17
CCOC(=O)[C@]12CCC=C1N(Cc1ccccc1)C(=O)[C@H](CC(=O)NCc1cccs1)C2	nt	nt	0	nt	nt	nt
CN(C)C(=O)c1cccc(-c2cnc3c(NC=O)cc(-c4ccccc4N(C)C)cn23)c1	nt	nt	+	nt	nt	124*
Cc1ccc(NC(=O)C2CCCN(C3=NS(=O)(=O)c4ccccc43)C2)c(O)c1 (stereo unspecified)	4	4	-10	-1	0	nt
O=S(=O)(c1cccs1)N1CN(Cc2cccs2)c2nc3ccccc3nc21	-6	11	18*	0	1	-34
COc1cc(F)ccc1-c1csc(C(O)(c2ccccc2)C(F)(F)F)n1 (stereo unspecified)	nt	nt	5	nt	nt	nt
c1cc(CNCC2CCCO2)ccn1 (stereo unspecified)	-2	4	-11	1	0	nt
CCC/C=C/c1ccc(CN2C(C(C)C)C(=O)N(Cc3cn(CC4CCCCC4)nn3)CCS2(=O)=O)cc1 (stereo unspecified)	nt	nt	-3	nt	nt	nt
CCc1nc2ccc(C(=O)NCCCn3ccnc3)cn2c1N(C)CCCc1ccccc1	nt	nt	-5	nt	nt	nt
O=C1c2cccc3c(O)ccc(c23)C(=O)N1Cc1ccco1	37*	574*	+	i	76*	+	Keap1 Kelch bind=0.29
C(=C\c1ccccc1)/CN1CCN(C(c2cc3ccccc3o2)c2nnnn2C2CCCCC2)CC1 (stereo unspecified)	nt	nt	-6	nt	nt	nt
O=C1c2ccccc2-c2onc3ccc(NCc4ccco4)c1c23	19*	715*	128*	i	64	118*	Keap1 Kelch bind=0.37
N=c1c(C(=O)NC2CCCC2)cc2c(=O)n3ccccc3nc2n1Cc1ccccc1	?	-2	-11	-14	1	nt	Keap1 Kelch bind=0.03
Cc1nnc(NC(=O)c2ccc3c(c2)NC(=O)CS3)s1	18*	-5	25*	4	0	-6	Keap1 Kelch bind=-0.13
CC(C)CNC(=O)c1cccc2c(-c3cccc(C(N)=O)c3)coc12	nt	nt	-8	nt	nt	nt
COc1ccc2c(c1)c1nc3ccccc3nc1n2Cc1ccc(OC)c(OC)c1	2	14	97*	-20	8	12
O=c1[nH]c2cc(C(F)(F)F)ccc2n1-c1cc(C(F)(F)F)ccc1O	15*	16	1	4	-4	nt	Keap1 Kelch bind=0.03
CCN(CC)CCN1C(=O)c2cccc3cc(N)cc(c23)C1=O	14*	24	+	-49	60	53*	Keap1 Kelch bind=-0.08
COc1ccccc1NS(=O)(=O)c1ccc(C(=O)N2CCCCCC2)cc1	5	3	3	-3	-1	nt
Oc1cc2c(cc1O)[C@H]1c3ccc(O)c(O)c3OC[C@@]1(O)C2	-3	-1	0	-3	5	nt
O=C1CCCN1CCCN1CC(C(=O)N(CCO)Cc2ccccc2)CCC1=O (stereo unspecified)	-6	-2	-7	-7	0	nt
NC(=O)c1cccc(-c2ccnc3c2CC(C(=O)Nc2ccc(Cl)cc2)O3)c1 (stereo unspecified)	nt	nt	2	nt	nt	nt
CSc1ccc(CN2C(=O)C(F)(F)Oc3c(C(C)=O)cccc32)cc1	nt	nt	-5	nt	nt	nt
N/C(=N\OC(=O)c1ccc(Cl)cc1)c1ccccn1	0	0	0	-6	0	nt
SMILES	Keap1 Nrf2 FP	cardiac RTF act	E coli Lon inh	RTF Ca sens inh	C-LANA FP	eLon confirm	others
CC(=O)Nc1ccc(NS(=O)(=O)c2ccc3c(c2)oc(=O)n3C)cc1	19*	4	-4	-7	14	nt	Keap1 Kelch bind=-0.06
Cc1ccc2c(c1)c1c(n2CC(O)CNC(C)(C)C)CCCC1 (stereo unspecified)	1	9	16*	-8	2	10
CC(C)(C)n1nnnc1C(c1cc2ccccc2o1)N1CCCCC1 (stereo unspecified)	nt	nt	0	nt	nt	nt
Cc1ccc(-c2nc3cc(C)c(Br)c(C)n3c2Cc2ccsc2)cc1	nt	nt	-7	nt	nt	nt
CC(=O)n1nc(-c2ccc(C)cc2)nc1NCc1ccco1	-6	-1	9	-28	0	nt
OC(Cc1ccncc1)(c1ccccc1)c1ccccc1	28*	-1	5	-7	-1	nt	Keap1 Kelch bind=-0.11
COc1cc(C(=O)OCC(=O)N2c3ccccc3NC(=O)C2(C)C)ccc1OCC(C)C	2	-19	21*	-14	-2	-5
O=C1C(=O)C(Cl)=C(Cl)C(Cl)=C1Cl	nt	nt	40*	nt	nt	51*
CN1CC=C2C(C#N)=C(N)C(C#N)(C#N)C(c3ccsc3)C2C1 (stereo unspecified)	17*	28	60*	-33	36	32*	Keap1 Kelch bind=-0.17
CCOC(=O)C1=C(C)NC(=S)N(C(C)=O)C1c1ccccc1 (stereo unspecified)	3	-2	17*	-1	-1	1
Nc1ccc(C(=O)N/N=C/c2cn(Cc3ccc(F)cc3)c3ccccc23)cc1	4	-6	2	2	0	nt
N#C/C(=C/c1ccc(N2CCCCC2)o1)c1cccc(F)c1	-3	14	-21	-9	0	nt
COc1ccc(NS(=O)(=O)c2ccc(F)c(Cl)c2)cn1	21*	8	58*	-14	32	-11	Keap1 Kelch bind=-0.07
COc1ccc(N=Nc2nc3ccc(Br)cc3n2C)cc1	48*	132*	+	-272	70*	92*	Keap1 Kelch bind=-0.14
CCOc1ccc2noc3c2c1C(=O)c1ccccc1-3	21*	+	+	i	52	+	Keap1 Kelch bind=-0.03
CCOC(=O)c1c(NC(=O)CN2CCN(S(=O)(=O)c3cc(Cl)ccc3Cl)CC2)sc(C(=O)N(C)C)c1C	27*	3	3	-5	17	nt	Keap1 Kelch bind=-0.11
CCCN1CNC(=S)N(c2cc(C)ccc2C)C1	13*	-2	-5	-8	2	nt	Keap1 Kelch bind=-0.1
CCOCCCNC(=O)C(NC(=O)CNC(C)=O)c1ccc(Cl)cc1 (stereo unspecified)	4	-3	-2	-6	-1	nt
c1ccc(NCCC2OCC3(CO2)COC(CCNc2ccccc2)OC3)cc1 (stereo unspecified)	1	-3	5	-6	0	nt
